# Mtb UGM inh: inhibitors of M. tuberculosis UDP-galactopyranose mutase; P9WIQ1; purified UGM, fluorescence polarization probe displacement; inhibition, % at 10 µM; actives 0.06% (n = 320,000); in the data active = inhibition above about 10%, passing the limit was not always enough
# Mtb FBA inh: inhibitors of M. tuberculosis fructose-bisphosphate aldolase | purified M. tuberculosis FBA, fluorescence read-out | actives 2.3% (n = 360,000) | inhibition, % at 1 µM | P9WQA3 | AID 588726;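 note: 0% = vehicle and 100% = reference inhibitor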
# RecA splice inh: Mtb RecA intein splicing inhibition; cell-free RecA intein splicing, fluorescence; inhibition, % (concentration not given with the values); actives 0.75% (n = 290,000); AID 2221; in the data active = inhibition above about 30%;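 note: 0% = vehicle wells and 100% = reference inhibitor control wells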
# Mtb betalactam: beta-lactam sensitization of Mtb H37Rv; M. tuberculosis H37Rv growth with meropenem, percent inhibition; inhibition, % at 25 µM; actives 0.27% (n = 330,000); call rule not given here;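 note: growth measured after seven days incubation then overnight dye step; 0% = bacteria only wells and 100% = bacteria with antibiotic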
# GDH-TPI counter-1: counter-screen for M. tuberculosis FBA inhibitors: GDH-TPI coupled enzymes. GDH-TPI coupled enzyme counterscreen, NADH absorbance. inhibition, % at 4.8 µM. actives 1.2% (n = 360,000); in the data active = inhibition above about 30%;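 note: 0% = DMSO wells and 100% = wells lacking the enzyme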
# Rv3671c inh: inhibitors of M. tuberculosis serine protease Rv3671c; P9WHR9; inhibition, % at 5.96 µM; actives 0.048% (n = 320,000); in the data active = inhibition above about 38%;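 note: extracellular domain of Rv3671c used as enzyme; 0% = enzyme with DMSO and 100% = no enzyme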
# Target sequence (P9WHR9 whole entry, looked up, the tested form may be a part): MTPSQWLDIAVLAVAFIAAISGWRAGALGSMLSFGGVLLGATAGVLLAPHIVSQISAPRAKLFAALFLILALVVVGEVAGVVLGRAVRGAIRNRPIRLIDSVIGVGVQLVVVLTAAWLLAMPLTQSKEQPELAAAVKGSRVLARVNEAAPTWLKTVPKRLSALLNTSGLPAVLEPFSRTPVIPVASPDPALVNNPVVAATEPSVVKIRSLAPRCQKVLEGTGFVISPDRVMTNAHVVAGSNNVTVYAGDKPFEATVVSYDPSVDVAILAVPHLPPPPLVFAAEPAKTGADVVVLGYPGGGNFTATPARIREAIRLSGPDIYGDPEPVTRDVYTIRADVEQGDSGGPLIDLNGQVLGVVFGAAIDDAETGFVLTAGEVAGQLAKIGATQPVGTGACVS
# Mtb FBA inh conf: Mtb FBA inhibition, confirmed; shares compounds with Mtb FBA inh; purified M. tuberculosis FBA, fluorescence read-out; inhibition, % at 1 µM; actives 78% (n = 5,600);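 note: 0% = vehicle wells and 100% = reference inhibitor wells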
# GDH-TPI counter-2: GDH-TPI inhibition counter-screen for FBA inhibitors; shares compounds with Mtb FBA inh; GDH-TPI coupled enzyme counterscreen, fluorescence; inhibition, % at 1 µM; actives 81% (n = 5,600); in the data active = inhibition above about 10%
# Starred values were filed as active, the others as inactive; i = inactive; u = inconclusive; x = no result given; + = active, no number. Shown are actives, neighbours in structure and some others; about 4% of the full set was active somewhere. Cut-off read from the data, not from the text of the source, unless noted: active = inhibition above about 27%; inactive = the rest.
SMILES,Mtb UGM inh,Mtb FBA inh,RecA splice inh,Mtb betalactam,GDH-TPI counter-1,Rv3671c inh,Mtb FBA inh conf,GDH-TPI counter-2
O=C(COC(=O)c1cccc(Br)c1)NC1CCCCCCC1,x,0,x,x,-2,x,x,x
Cc1nc(N2CCC(C)CC2)c2c(C)c(C(=O)Nc3ccc4c(c3)OCCO4)sc2n1,2,0,3,99,11,-5,x,x
COc1cccc(C(=O)N2CCC3(CC2)OCCO3)c1,1,0,0,-9,-11,-4,x,x
O=C(O)c1cc(O)ccc1N=Nc1ccccc1,-2,-8,-2,5,24,-3,x,x
CCOC(=O)c1sc2nc(C)nc(NCCc3ccc(S(N)(=O)=O)cc3)c2c1C,0,35*,x,-4,4,-2,96*,78*
O=C(c1ccc2c(c1)OCCO2)C1CCN(C(=O)Nc2ccccc2F)CC1,-4,29*,0,-6,2,-5,71*,62*
Cc1cc(/C=C2/C(=O)NC(=O)N(C)C2=O)c(C)n1-c1ccccc1,1,-2,-5,-4,4,-1,x,x
CC#C[C@@H](CC)c1ccc2ccn(C)c2c1,-1,-1,x,-2,3,-2,x,x
Cc1cc(OCC(=O)N2C[C@H]3C[C@@H](C2)c2cccc(=O)n2C3)c2c(C)cc(=O)oc2c1,-1,34*,-1,4,17,-3,+,+
COc1ccc2oc(C(=O)OCC(=O)Nc3cc(S(=O)(=O)N4CCOCC4)ccc3C)c(C)c2c1,1,32*,-3,2,9,-51,-3,-5
COc1cc(C(=O)N2CCN(C(=O)C3CCCO3)CC2)cc(OC)c1OC (stereo unspecified),x,1,x,1,0,-6,x,x
O=C(O)c1ccccc1-c1ccccc1C(=O)Nc1ccc2c(c1)oc(=O)c1ccccc12,x,34*,x,x,30,x,2,-3
COc1cccc(OCC(=O)NNC(=O)c2ccc3ccccc3c2O)c1,x,29*,-6,x,12,x,+,+
CC(=O)Nc1ccc(NC2=C(Cl)C(=O)c3ccccc3C2=O)cc1,x,x,7,x,x,x,x,x
CN1CCN(C(=O)c2ccc3nc(-c4ccccc4)c(-c4ccccc4)nc3c2)CC1,-4,30*,-1,3,10,3,168*,135*
O=C(Cn1c(C(F)(F)F)nc2ccccc21)N=Nc1c(O)[nH]c2ccc(Br)cc12,4,1,0,-8,1,0,x,x
Cc1ccc2nc(-c3sc4nc(C)cc(C)c4c3N)[nH]c2c1,0,30*,-22,-4,9,12,112*,82*
CCc1ccc2c(c1)NC(=O)C2(C)Cc1ccccc1C#N (stereo unspecified),x,-2,x,x,0,x,x,x
CCOC(=O)CN1C(=O)/C(=C/c2ccccc2Br)Oc2ccccc21,0,7,-21,7,8,-8,x,x
Cc1cc(=O)oc2cc(NC(=O)CN3C(=O)NC(C)(c4ccccc4)C3=O)ccc12 (stereo unspecified),0,61*,-3,-12,11,-17,137*,103*
COc1ccc2oc(C(=O)OCC(=O)NC3CC3)c(C)c2c1,-1,44*,1,u,4,4,+,+
NS(=O)(=O)c1ccccc1NC(=S)Nc1ccccc1S(N)(=O)=O,1,62*,0,4,-12,-6,+,167*
O=C(CSc1nc(C(F)(F)F)cc(=O)[nH]1)N1CCCCCC1,0,0,0,-1,3,4,x,x
CCOC(=O)c1[nH]c2ccc(F)cc2c1NC(=O)c1ccccc1C(=O)O,0,59*,-6,8,-2,x,5,0
CN(CC(=O)Nc1cccc(F)c1)C(=O)c1cc(-c2ccccc2)nc2ccccc12,2,4,-2,-10,3,-24,x,x
SMILES,Mtb UGM inh,Mtb FBA inh,RecA splice inh,Mtb betalactam,GDH-TPI counter-1,Rv3671c inh,Mtb FBA inh conf,GDH-TPI counter-2
COc1ccc(/C=C(\CC(=O)O)c2nc3ccccc3s2)cc1O,-1,2,-1,-2,18,8,x,x
Nc1ccc(-c2ccc(N)cc2)cc1,x,5,x,x,-3,x,x,x
CC(Oc1cc2oc(=O)c3c(c2cc1Cl)CCC3)C(=O)N1C[C@H]2C[C@@H](C1)c1cccc(=O)n1C2 (stereo partly specified),3,37*,-3,-8,19,-6,124*,111*
CCOc1cccc(-c2ccc3nncn3c2)c1,x,2,x,x,-10,x,x,x
COc1ccc(C(CNC(=O)c2[nH]c(C)c(C(C)=O)c2C)N2CCOCC2)cc1 (stereo unspecified),4,0,x,-9,1,-1,x,x
O=C(NC(c1ccc(-c2ccccc2)cc1)c1cnccn1)C1CCN(CCN2C(=O)c3ccccc3C2=O)CC1 (stereo unspecified),x,1,x,x,-6,x,x,x
Cc1ccc(C)c(NC(=O)CCN2CCN(CCO)CC2)c1,2,-1,0,-2,16,5,x,x
CCn1cc(C2C3=C(CC(C)(C)CC3=O)N(c3ccc(C)cc3)C3=C2C(=O)CC(C)(C)C3)c(C)n1,x,1,x,x,-1,x,x,x
Cc1cc(C)c2nc(-c3ccccn3)cc(C(=O)NCCc3ccc(S(N)(=O)=O)cc3)c2c1,3,39*,6,0,5,-41,164*,133*
COc1ccc(NC(=O)CN(C)C(=O)c2cc(-c3ccc(OC)cc3)nc3ccccc23)cc1,3,35*,2,78,19,-25,49*,36*
Cn1ncc2c(Nc3cccc([N+](=O)[O-])c3)ncnc21,3,-3,-5,5,5,-7,x,x
CCN(CC)c1ccc2c(C)c(CO)c(=O)oc2c1,4,49*,i,-2,8,-14,+,+
CCCCCNc1nc2sc3c(c2c(=O)n1-c1cccc(Cl)c1)CCN(C)C3,2,52*,-5,1,21,-7,109*,89*
O=C(O)C1CCCCC1C(=O)NCc1ccc2c(c1)OCO2 (stereo unspecified),1,90*,0,-2,-3,6,+,162*
Oc1cccc2c(NC(=S)Nc3ccc(SC(F)F)cc3)cccc12,2,30*,14,89,4,1,+,+
COCCn1cc(C(=O)N2CCN(C)CC2)c2c3ccccc3n(C)c2c1=O,4,42*,0,-11,1,1,106*,62*
COc1ccc(-c2cc(-c3ccc(Cl)cc3)c(C#N)c(SCC(=O)O)n2)cc1,3,47*,-3,3,17,-39,53*,37*
CCCCCC(=O)Nc1ccc(C2C(=O)c3ccccc3C2=O)cc1,0,4,2,2,-3,-20,x,x

# Screening data deposited in PubChem by several laboratories.
